High-throughput results: PubChem BioAssay, National Center for Advancing Translational Sciences (NCATS)
In the library only some 14% were active in any assay of this set; here they are far more common.
LASV entry inh – qHTS for Inhibitors of binding or entry into cells for Lassa Virus; Lassa virus pseudotype entry inhibition, cell reporter; AID 540256, 2011; 300,000 compounds, 1.2% hits; Potency, µM (series often up to 37.9 µM), without a hit: top-dose activity change, negative = inhibition, actives largely listed as inhibitors; calls by dose curve; tested in HEK293 cells; further: potency means the concentration at half of the fitted maximal effect; nearly all actives have a fitted effect of over 50% in size
Pf growth 96h – Primary qHTS for delayed death inhibitors of the malarial parasite plastid, 96 hour incubation; 320,000 compounds, 6.9% hits; Potency, µM (highest dose often 28.7 µM), inactives show at the highest dose activity change, negative = inhibition, hits mostly inhibitors; P. falciparum luciferase reporter growth, 96 h; further: potency means the concentration at half of the fitted maximal effect
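Delayed-death screen, second-generation endpoint: infected erythrocytes, 2% hematocrit, 0.05% parasitemia final; 96 hours at 37 C, 5% CO2; luciferase detection reagent; luminescence decrease equals reduced growth.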
Pf growth 48h – Primary qHTS for delayed death inhibitors of the malarial parasite plastid, 48 hour incubation. P. falciparum luciferase growth in erythrocytes, 48 h. Potency, µM (titrated, usually from 28.7 µM), without a hit: top-dose activity change, negative = inhibition, most hits filed as inhibitors. 310,000 compounds, 5.9% hits. AID 504832, 2011; further: potency means the concentration at half of the fitted maximal effect
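Here the parasites carry a stable luciferase gene and grow inside erythrocytes in Albumax-based RPMI medium with compound for one erythrocytic cycle. Activity is scored as loss of luminescent signal.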
Marburg entry inh – qHTS for inhibitors of binding or entry into cells for Marburg Virus | Potency, µM (doses to about 37.8 µM), inactives show at the highest dose activity change, negative = inhibition, usual class: inhibitors | Marburg virus pseudotyped entry inhibition, cell reporter | 300,000 compounds, 1.8% hits; calls by dose curve; tested in HEK293 cells; further: potency means the concentration at half of the fitted maximal effect
HCV inh – qHTS Assay for Inhibitors of Hepatitis C Virus (HCV); Potency, µM (doses to about 41.8 µM), inactives show at the highest dose activity change, negative = inhibition, hits mostly inhibitors; Huh7.5.1 HCVcc-Cre infection, luciferase reporter, 44 h; 340,000 compounds, 3.4% hits; further: potency means the concentration at half of the fitted maximal effect
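A cell-based infection assay in which seeded cells (1,000 per well) receive test compound after 4 h, are inoculated with HCVcc-Cre at approximately 0.5 moi, and are incubated 44 h before luminescence detection.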
HCMV antiviral – qHTS Assay for inhibitors of the human cytomegalovirus (HCMV); HFF cells, HCMV-luciferase reporter, 72 h; hits give low values; activity change, negative = inhibition, % at 57.5 µM; 410,000 compounds, 4.5% hits; in the data active means activity change below about -60%; inconclusive means no clear call, values can overlap the other calls; inactive means above about -39%
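Compounds were evaluated in HFFs infected with an HCMV luciferase reporter virus (MOI 1 PFU/cell). Luciferase in lysates collected 72 h post infection served as the replication measure.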
* marks the source's active call; other numbers are inactive results; [ ] = another dose, or the depositor's remark. Unless noted, the call rests on the fitted dose curve; in most records, active means well fitted inhibition curve with a large enough effect; inconclusive means small, poorly fitted or top-dose-only effect, or another doubt; inactive means no such curve, though single readings can be large or run the other way. On the % scale 0 is the no-effect control and ±100 the full control effect.

Screening CN(C)c1ccc(CNC(=O)Cn2c(-c3cccs3)cc3cc(Cl)ccc32)cc1 returned LASV entry inh 8.5%[46.1 µM] and HCMV antiviral -71.0*.
For S=C(NCc1ccncc1)Nc1ccccc1 the results were Pf growth 96h 16.5%, Pf growth 48h -12.0%, HCV inh -0.3% and HCMV antiviral 0.4.
Screening COc1cc(/C=C/C(=O)OCC(=O)c2c(N)n(C)c(=O)n(C)c2=O)ccc1OCC#N returned LASV entry inh inconclusive, Pf growth 96h inconclusive, Pf growth 48h -28.2%, Marburg entry inh 6.31µM*, HCV inh inconclusive and HCMV antiviral 19.9.
`Cc1ccccc1CC1(CO)CCCN(C(=O)c2ccccc2N(C)C)C1` (centres undefined) gave LASV entry inh -23.3%, Pf growth 96h 0.928µM*, Pf growth 48h inconclusive, Marburg entry inh -11.4%[46.1 µM], HCV inh -9.5% and HCMV antiviral -29.2.
`COc1ccccc1-c1oc2ccccc2c1C#CCCO` gave Pf growth 96h inconclusive, Pf growth 48h -17.2%, HCV inh 14.1µM* and HCMV antiviral 43.2.
Screening CCOC(=O)[C@H]1[C@H]2COc3cc(OC)ccc3[C@@H]2N2C(=O)CN(Cc3ccccc3)C(=O)[C@@]12C returned Pf growth 96h inconclusive, Pf growth 48h inconclusive, HCV inh inconclusive and HCMV antiviral -39.8.
Screening Cc1cccc(C(=O)Nc2nc(-c3ccc(Br)cc3)ns2)c1 returned LASV entry inh -7.7%[46.1 µM], Marburg entry inh 3.9%[46.1 µM] and HCMV antiviral -20.1.
For C#CCOCCOCCOCCNc1nc(N2CCN(C(=O)CCCCCCCCCCNC(=O)[C@H]([C@@H](C)CC)n3cc(CCCCCN)nn3)CC2)nc(N2CCN(C(=O)CCCCCCCCCCNC(=O)[C@H](CO)n3cc(CCCCCN)nn3)CC2)n1 the results were Pf growth 96h inconclusive, Pf growth 48h 13.1µM* and HCV inh inconclusive.
`O=C(N1CCOCC1)C(F)(F)C(F)(F)C(F)(F)C(F)(F)C(=O)N1CCOCC1` gave LASV entry inh -10.2%, Pf growth 96h 11.7µM*, Pf growth 48h 15.7%, Marburg entry inh inconclusive, HCV inh 15.0% and HCMV antiviral 12.6.
CS(=O)(=O)c1ccc(Cl)c(NC(=O)c2cc(S(=O)(=O)N3CCOCC3)ccc2N2CCCC2)c1 was read as LASV entry inh -1.4%, Pf growth 96h 13.1µM*, Pf growth 48h inconclusive, Marburg entry inh -1.7%, HCV inh 5.1% and HCMV antiviral -37.6.
For O=C1N=C2CCCCC2=C1c1sc(N[S+](=O)([O-])C2CCCCC2)nc1O the results were Marburg entry inh 15.5%[46.1 µM].
Screening COC(=O)Nc1ccc(S(=O)(=O)NCCCCCC(=O)O)cc1 returned LASV entry inh -4.3%, Pf growth 96h 2.94µM*, Pf growth 48h 6.6%, Marburg entry inh -2.9%[46.1 µM], HCV inh 6.8% and HCMV antiviral -21.4.
For O=[N+]([O-])c1ccc(S(=O)(=O)N2CCN=C2SCc2cccnc2)cc1 the results were LASV entry inh inconclusive, Pf growth 96h 3.1%, Pf growth 48h -17.4%, Marburg entry inh 1.6%[46.1 µM], HCV inh -0.4% and HCMV antiviral -72.8*.
CC(C)c1nnc(NC(=O)COc2ccccc2[N+](=O)[O-])s1 was read as LASV entry inh -26.3%[46.1 µM], Pf growth 96h 105.5%, Pf growth 48h 97.2%, Marburg entry inh inconclusive, HCV inh 14.3% and HCMV antiviral inconclusive.
`CCn1c(SCC(=O)c2ccccc2)nnc1-c1cccc(Cl)c1` gave LASV entry inh -28.9%[46.1 µM], Marburg entry inh 3.8%[46.1 µM] and HCMV antiviral -17.9.
Screening Cc1nnc(C)n1/N=C\c1cc(Br)cc(Br)c1O returned Marburg entry inh -9.7%.
